Among the data in ChEMBL document CHEMBL1157539, “Thousands of chemical starting points for antimalarial lead identification” (Nature, 2010) are Inhibition values, retold here.

Holding throughout (format): functional
Experiment [1] relates to Plasmodium falciparum. In words: GSK_TCMDC: Inhibition of Plasmodium falciparum 3D7 in whole red blood cells, using parasite LDH activity as an index of growth. Test compounds present at 2uM.
Experiment [2] concerns Plasmodium falciparum. In words: GSK_TCMDC: Inhibition of Plasmodium falciparum Dd2 in whole red blood cells, using parasite LDH activity as an index of growth. Test compounds present at 2uM.
The test system of experiment [3] is HepG2. In words: GSK_TCMDC: Percent inhibition of human HepG2 cell line. Test compounds present at 10uM.

Take `CCCNC(=O)C1Cc2cc(OC)c(OC)cc2C2(N1)C(=O)N(Cc1cccc(OC)c1)c1ccccc12` (centres undefined): the Inhibition (as a rule, the drop in the measured response relative to a control, in per cent) stood at 91% in experiment [1], 63% in experiment [2] and 11% in experiment [3].

Take `COc1cc2c(cc1NC(=O)CN1CCN(C(=O)c3ccco3)CC1)oc1ccccc12`: the Inhibition in experiment [1] was 96%; in experiment [2] it was 96%; in experiment [3], 13%.

With `O=C(Nc1ccc(OC(F)(F)F)cc1)Nc1ccc([N+](=O)[O-])cc1`, the Inhibition in experiment [1] was found to be 100%; in experiment [2], 100%; in experiment [3], 41%.

On to `COc1ccc2nccc(N3CCC(CCNCc4cc5c(cn4)OCCO5)CC3)c2n1.Cl`, for which the results for the Inhibition in experiment [1], in experiment [2] and in experiment [3] were 100%, 100% and 18%, respectively.

`CC[C@H](C)CNC(=O)c1ccc(-c2cccc(CN3CCC(N4CCCC4)CC3)c2)nc1.O=C(O)C(F)(F)F`: the Inhibition is recorded as 91% in experiment [1], 7% in experiment [2] and 0% in experiment [3].

As to `COCCn1c(-c2nc(-c3ccc(F)cc3)cnc2N)nc2ccccc21`, the Inhibition came out at 98% in experiment [1], 98% in experiment [2] and 16% in experiment [3].

As to `O=C(Nc1cccc(Cl)c1Cl)N[C@H]1CCN(CCCCCNC(=O)C2CC2c2ccc(Cl)c(Cl)c2)C1` (some centres undefined), the Inhibition in experiment [1] worked out at 87%; in experiment [2], 0%; in experiment [3] it was 40%.

With `O=C(Nc1ccc(Cl)cc1)NC1CCN(CCCCCNC(=O)C2CC2c2ccc(Cl)c(Cl)c2)CC1` (centres undefined), the Inhibition in experiment [1] was 100%; in experiment [2], 18%; in experiment [3], 51%.

Turning to `Cc1ccc(NC(=O)c2cccc(CN3CCCN(Cc4cccc(O)c4)CC3)c2)cc1C.O=C(O)C(F)(F)F`, the Inhibition in experiment [1] turned out to be 95%; in experiment [2] it was 31%; in experiment [3], 19%.

On to `CC(C)Cc1nc2nc(N)nc(N)c2cc1C(C)C`, for which the Inhibition in experiment [1] is given as 96%; in experiment [2], 3%; in experiment [3] it was 67%.

For the compound `CN(C)CCN(C)Cc1ccc(-c2cccc(NC(=O)c3cccc(C#N)c3)c2)cc1.O=C(O)C(F)(F)F`, the Inhibition in experiment [1] was 94%; in experiment [2], 11%; in experiment [3] it was 23%.

As to `O=C(NC1CCN(CC2(c3ccccc3F)CCCC2)CC1)c1cc[nH]n1`, the Inhibition in experiment [1] came out at 93%; in experiment [2], 91%; in experiment [3] it was 0%.

Regarding `Cc1ccccc1C1CCN(C2CCC(NC(=O)/C=C/c3cccc(Cl)c3Cl)CC2)CC1` (centres undefined), the Inhibition was found to be 94% in experiment [1], 23% in experiment [2] and 74% in experiment [3].

`CCc1nc2nc(C)cc(Nc3ccc(F)c(Cl)c3)n2n1`: the Inhibition amounted to 90% in experiment [1], 77% in experiment [2] and 2% in experiment [3].

With `CCc1cn2c3c(cc(C(=O)N[C@@H](Cc4ccccc4)[C@H](O)CNCc4cccc(C)c4)cc13)N(C)S(=O)(=O)CC2.O=CO`, the Inhibition came out at 96% in experiment [1], 98% in experiment [2] and 5% in experiment [3].

Regarding `CCCCCCC(C)c1cc(O)c2c(c1)OC(=O)CC2(CC)c1ccccn1.Cl` (centres undefined), the Inhibition in experiment [1] was 100%; in experiment [2], 0%; in experiment [3], 15%.

`CN(C)CCN(C)Cc1ccc(-c2ccc3c(Nc4ccc(Oc5ccccc5)cc4)ccnc3c2)o1`: the results for the Inhibition in experiment [1], in experiment [2] and in experiment [3] were 100%, 100% and 5%, respectively.

Regarding `CC(=O)Oc1cc(C(=O)Nc2ccc(Cl)cc2)cc2ccccc12`, the figures for the Inhibition in experiment [1], in experiment [2] and in experiment [3] were 88%, 47% and 16%, respectively.

Take `CC(Cc1ccc(NC(=O)c2ccc(CNCCc3ccccc3)cc2)cc1)NCCc1cccc(Cl)c1.Cl` (centres undefined): the Inhibition in experiment [1] turned out to be 100%; in experiment [2] it was 99%; in experiment [3], 100%.

As to `O=C(Nc1ccc(Cl)c(Cl)c1)N(Cc1ccccc1Br)C1CCNCC1`, the Inhibition came out at 96% in experiment [1], 8% in experiment [2] and 13% in experiment [3].

As to `COc1cc(C2C(Oc3ccccc3)C(=O)N2Cc2ccc(F)cc2)cc(OC)c1OC` (centres undefined), the Inhibition in experiment [1] stood at 100%; in experiment [2], 97%; in experiment [3] it was 0%.

Consider `CS(=O)(=O)N1CC2(CCN(CCC(NC(=O)NCc3ccccc3Cl)c3ccc(Cl)c(Cl)c3)CC2)c2ccccc21` (centres undefined), for which the Inhibition in experiment [1] amounted to 85%; in experiment [2], 98%; in experiment [3] it was 12%.

`Fc1ccc2[nH]c(-c3ccc(-c4ccc(CNCc5ccccc5)cc4)cc3)nc2c1.O=C(O)C(F)(F)F`: the Inhibition in experiment [1] amounted to 100%; in experiment [2] it was 94%; in experiment [3], 35%.

For the compound `c1ccc(C2CCC(N3CCC(N4CCN(c5ccccc5)CC4)CC3)CC2)cc1` (centres undefined), the Inhibition is listed as 97% in experiment [1], 34% in experiment [2] and 6% in experiment [3].

For the compound `CC1(C)CCC(C)(C)c2c1ccc(C1CCN(CCCCNC(=O)c3ccc(-c4ccc(C#N)cc4)cc3)CC1)c2OCC(N)=O`, the Inhibition is on record as 100% in experiment [1], 100% in experiment [2] and 99% in experiment [3].

In the case of `CCCSc1nc2c(c(=O)n1CCc1ccccc1)C1(CCCC1)Cc1ccccc1-2`, the values for the Inhibition in experiment [1], in experiment [2] and in experiment [3] were 99%, 53% and 46%, respectively.

For `Cc1ccc(NC(=O)c2nc(N3CCN(c4ccncc4)CC3)ccc2Cl)cc1F.O=C(O)C(F)(F)F`, the figures for the Inhibition in experiment [1], in experiment [2] and in experiment [3] were 100%, 57% and 51%, respectively.

For the compound `O=C(NCc1cccc(C(F)(F)F)c1)C1CCCN(C(=O)c2ccc(O)c(-c3ccc(Cl)c(Cl)c3)c2)C1` (centres undefined), the results for the Inhibition in experiment [1], in experiment [2] and in experiment [3] were 94%, 32% and 1%, respectively.
